Test results taken from PubChem BioAssay (EPA / NIEHS).
Where “and” joins values, the source holds several entries; their conditions need not be identical. Equal values may be shown once. Where a structure was tested more than once in an assay, its records may differ in their call. Calls of active or inactive are those of the source. Rule for the calls: active = hit-call score of the fitted dose curve at least 0.9, where 1 is the maximum; inactive = score below 0.9.

What was measured:
[1] = APR_HepG2_CellLoss_72hr: Apredica 72-hour HepG2 Assay for Cell Loss (AID 2282915); details: high-content imaging
Method in brief: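 HepG2 cells exposed 72 h to compound at 0.39–200 uM (10 concentrations, duplicate) in 0.5% DMSO. Fixed with 3.7% formaldehyde and Hoechst 33342-stained. Imaged at 20x; nuclear count gives cell number, fitted bidirectionally versus DMSO.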

[2] = APR_HepG2_P-H2AX_72hr: Apredica 72-hour HepG2 Assay for H2AX Phosphorylation (AID 2282916); details: imaging, actives raise or lower the signal;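 note: phospho-histone H2A.x immunostain intensity per cell marking DNA damage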
Method in brief: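 Readout: phospho-H2A.x immunofluorescence (FITC secondary) plus Hoechst nuclear stain, high-content imaging at 20x, six fields/well. HepG2, 72 hr compound exposure, 0.39–200 uM, final DMSO 0.5% v/v. Gain or loss fitted relative to DMSO baseline.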

[3] = APR_HepG2_MitoMembPot_72hr: Apredica 72-hour HepG2 Assay for Mitochondrial Membrane Potential (AID 2282917); details: imaging, actives raise or lower the signal
Method in brief: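 HepG2 cells dosed 72 hr with compound at 0.39–200 uM in duplicate, 0.5% v/v DMSO final. Mitochondria stained with 250 nM MitoTracker Red CMXRos for 30 min before formaldehyde fixation, imaged by high-content fluorescence; bidirectional fit versus DMSO.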

[4] = APR_HepG2_MitoticArrest_72hr: Apredica 72-hour HepG2 Assay for Mitotic Arrest (AID 2282918); details: high-content imaging, actives raise or lower the signal
Method in brief: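 HepG2 cells treated 72 h at 0.39–200 uM, 0.5% DMSO final; formaldehyde-fixed, stained with Hoechst 33342 and phospho-histone H3 antibody, imaged by high-content fluorescence; bidirectional fit versus DMSO.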

[5] = APR_HepG2_MicrotubuleCSK_72hr: Apredica 72-hour HepG2 Assay for Microtubule CSK Stabilty (AID 2282919); details: HepG2 microtubule cytoskeleton, high-content imaging, actives raise or lower the signal
Method in brief: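 HepG2, 72 hr cmpd exposure, 0.39–200 uM (10 pts, duplicate), 0.5% DMSO. 3.7% formaldehyde fix, 0.5% Triton perm, anti-alpha-tubulin/Cy5 plus Hoechst. HCS fluorescence intensity; bidirectional fit vs DMSO baseline; taxol as positive control.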

[6] = APR_HepG2_P-H2AX_24hr: Apredica 24-hour HepG2 Assay for H2AX Phosphorylation (AID 2282920); details: high-content imaging, actives raise or lower the signal
Method in brief: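 HepG2 cells dosed 24 h at 0.39–200 uM (10 points, duplicate, 0.5% DMSO final). Formaldehyde-fixed and permeabilized, then immunostained for phospho-H2A.x with Hoechst. Fluorescence quantified by high-content imaging, fitted bidirectionally versus DMSO.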

[7] = APR_HepG2_StressKinase_72hr: Apredica 72-hour HepG2 Assay for Stress Kinase (AID 2282921); details: HepG2 stress kinase (phospho-c-Jun) imaging, actives raise or lower the signal
Method in brief: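 Phospho-c-Jun immunofluorescence measured by high-content imaging at 20x, six fields per well; bidirectional curve fitting against DMSO as baseline. Dosing: 0.39–200 uM, 72 h, 0.5% DMSO final.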

[8] = APR_HepG2_StressKinase_24hr: Apredica 24-hour HepG2 Assay for Stress Kinase (AID 2282922); details: HepG2 stress kinase (phospho-c-Jun) imaging, actives raise or lower the signal
Method in brief: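 Read-out: phospho-c-Jun immunofluorescence (Cy3 secondary) quantified by high-content imaging at 20x, nuclei defined by Hoechst 33342. Human HepG2 liver cells dosed 24 hr, 0.39–200 uM, DMSO 0.5% v/v; gain or loss of signal fitted relative to DMSO.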

[9] = APR_HepG2_p53Act_72hr: Apredica 72-hour HepG2 Assay for p53 Activation (AID 2282923); details: high-content imaging, actives raise or lower the signal;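 note: average cellular p53 protein immunofluorescence intensity in HepG2 cells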
Method in brief: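 Readout: p53 immunofluorescence quantified by automated high-content imaging at 20x, six fields per well, nuclei located via Hoechst. Dosing ran 72 hr over ten concentrations from 0.39 to 200 uM; bidirectional curve fitting against DMSO baseline.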

[10] = APR_HepG2_MitoMass_72hr: Apredica 72-hour HepG2 Assay for Mitochondrial Mass (AID 2282924); details: high-content imaging, actives raise or lower the signal;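 note: MitoTracker Red CMXRos stain intensity per cell imaged as mitochondrial mass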
Method in brief: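 Read-out: MitoTracker Red fluorescence intensity from automated imaging (20x, six fields per well) in human HepG2 liver cells. Dosing ran 72 hr, 0.39–200 uM, 0.5% DMSO; bidirectional curve fitting versus DMSO baseline.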

[11] = APR_HepG2_NuclearSize_72hr: Apredica 72-hour HepG2 Assay for Nuclear Size (AID 2282925); details: high-content imaging, actives raise or lower the signal
Method in brief: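 Read-out: nuclear diameter from Hoechst 33342 images (ArrayScan, 20x, six fields/well), via cell-cycle image analysis. HepG2 were dosed 0.39–200 uM for 72 hr in 0.5% DMSO. Bidirectional fit relative to DMSO.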

[12] = ATG_CRE_CIS: Attagene CIS-FACTORIAL HepG2 Assay for human cAMP Responsive Element (CRE) binding protein 3 (AID 2282926); details: HepG2 CRE cis-reporter, Attagene multiplexed mRNA; actives raise or lower the signal
Method in brief: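 Induced reporter mRNA from a CRE cis element, measured in HepG2 among many multiplexed units at 24 h. Detection used RT-PCR plus capillary electrophoresis of fluorescent fragments; DMSO served as negative control.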

[13] = target: CCAAT/enhancer-binding protein beta (Homo sapiens) (UniProt P17676); test: ATG_C_EBP_CIS: Attagene CIS-FACTORIAL HepG2 Assay for human CCAAT/Enhancer Binding Protein (C/EBP) beta (AID 2282927); details: HepG2 Attagene cis-factorial transcription factor reporter; actives raise or lower the signal
Method in brief: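 HepG2 transiently transfected with multiplexed reporter units under cis-regulatory promoters reporting endogenous C/EBPb activity. After 24 h exposure, reporter mRNA assayed by RT-PCR, fluorescent labelling, HpaI digestion and capillary electrophoresis; bidirectional fitting versus DMSO.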

[14] = ATG_CMV_CIS: Attagene CIS-FACTORIAL HepG2 Assay for human CMV (Internal Marker) (AID 2282928); details: HepG2 CMV promoter reporter, transcription factor profiling; actives raise or lower the signal;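 note: endpoint acts as a background internal control marker rather than a target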
Method in brief: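 24 h chemical treatment, HepG2 with transient multi-reporter transfection; RNA → oligo(dT) RT → PCR → 6-FAM extension → HpaI digest → CE fluorescence. Bidirectional fit, DMSO negative control.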

[15] = ATG_DR4_LXR_CIS: Attagene CIS-FACTORIAL HepG2 Assay for human Liver X Receptor (LXR), DR4 submotif (AID 2282929); details: HepG2 Attagene DR4 cis-reporter, mRNA transcription; actives raise or lower the signal
Method in brief: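 HepG2, transient MRTU transfection, cis-element (DR4) promoter; 24 h compound exposure; total RNA → oligo(dT) RT → PCR → 6-FAM primer extension → HpaI cut → CE. Gain/loss vs DMSO, bidirectional fit.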

[16] = target: Aryl hydrocarbon receptor (Homo sapiens) (UniProt P35869); test: ATG_Ahr_CIS: Attagene CIS-FACTORIAL HepG2 Assay for human Aryl Hydrocarbon Receptor (Ahr) (AID 2282930); details: HepG2 AhR cis-factorial reporter transcription; actives raise or lower the signal
Method in brief: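 HepG2 cells transiently transfected with cis-element-driven multiplexed reporter units; endogenous AhR activity read as reporter mRNA 24 h after dosing, via RT-PCR, 6-FAM labelling, HpaI digestion and capillary electrophoresis. Bidirectional fit relative to DMSO.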

[17] = ATG_AP_1_CIS: Attagene CIS-FACTORIAL HepG2 Assay for human Activator Protein 1 (AP-1) (AID 2282931); details: HepG2 Attagene cis-factorial AP-1 reporter mRNA; actives raise or lower the signal
Method in brief: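 Transient MRTU transfection of HepG2 → 24 h chemical treatment → RNA isolation, RT-PCR, 6-FAM labelling, HpaI digest → capillary electrophoresis. Fit: bidirectional, DMSO negative control.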

[18] = ATG_AP_2_CIS: Attagene CIS-FACTORIAL HepG2 Assay for human Activator Protein 2 (AP-2) (AID 2282932); details: HepG2 AP-2 cis-reporter, Attagene transcription factor profiling; actives raise or lower the signal
Method in brief: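 Read-out: fluorescent reporter mRNA via RT-PCR and capillary electrophoresis, 24 h post-dose in transiently transfected HepG2. Endogenous factors drive cis-promoter reporters; gain or loss of signal fitted bidirectionally against DMSO.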

[19] = ATG_BRE_CIS: Attagene CIS-FACTORIAL HepG2 Assay for human Bone Morphogenetic Protein (BMP) Response Element (BRE) (AID 2282933); details: HepG2 BMP response element reporter, Attagene transcription factor profiling; actives raise or lower the signal
Method in brief: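 Endogenous transcription factor activity at a BMP response element was monitored in transfected HepG2 cells 24 h after dosing. Fluorescent RT-PCR products were resolved by capillary electrophoresis, and activity was fitted in both directions versus DMSO.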

[20] = target: Retinoic acid receptor alpha (Homo sapiens) (UniProt P10276); test: ATG_DR5_RAR_CIS: Attagene CIS-FACTORIAL HepG2 Assay for human Retinoic Acid Receptor Alpha (RARE), DR5 submotif (AID 2282934); details: HepG2 Attagene cis-factorial RARE DR5 reporter, mRNA; actives raise or lower the signal;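 for AC50: reporter responds to endogenous RAR alpha beta and gamma in HepG2 not RARA alone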
Method in brief: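 HepG2 cells transiently transfected with multiplexed reporter units; DR5 cis-element drives reporter through endogenous transcription factors. After 24 h dosing, reporter mRNA quantified by RT-PCR, fluorescent labeling, HpaI digestion and capillary electrophoresis; bidirectional fitting versus DMSO.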

Measured: AC50

Sequence of Retinoic acid receptor alpha (Homo sapiens) (P10276 whole entry, looked up): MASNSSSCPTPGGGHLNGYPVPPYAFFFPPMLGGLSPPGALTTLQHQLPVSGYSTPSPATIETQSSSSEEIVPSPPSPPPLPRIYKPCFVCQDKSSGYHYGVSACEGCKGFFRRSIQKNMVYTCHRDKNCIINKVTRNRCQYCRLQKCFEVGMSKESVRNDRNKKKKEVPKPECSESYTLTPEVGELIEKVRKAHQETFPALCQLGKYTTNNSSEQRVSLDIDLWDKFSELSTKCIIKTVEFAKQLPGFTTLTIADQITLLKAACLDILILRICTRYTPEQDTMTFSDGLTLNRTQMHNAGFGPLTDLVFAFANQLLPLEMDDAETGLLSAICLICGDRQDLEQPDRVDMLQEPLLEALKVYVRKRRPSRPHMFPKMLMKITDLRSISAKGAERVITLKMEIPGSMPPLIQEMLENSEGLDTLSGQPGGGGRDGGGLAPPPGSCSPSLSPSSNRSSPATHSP
Sequence of Aryl hydrocarbon receptor (Homo sapiens) (P35869 whole entry, looked up): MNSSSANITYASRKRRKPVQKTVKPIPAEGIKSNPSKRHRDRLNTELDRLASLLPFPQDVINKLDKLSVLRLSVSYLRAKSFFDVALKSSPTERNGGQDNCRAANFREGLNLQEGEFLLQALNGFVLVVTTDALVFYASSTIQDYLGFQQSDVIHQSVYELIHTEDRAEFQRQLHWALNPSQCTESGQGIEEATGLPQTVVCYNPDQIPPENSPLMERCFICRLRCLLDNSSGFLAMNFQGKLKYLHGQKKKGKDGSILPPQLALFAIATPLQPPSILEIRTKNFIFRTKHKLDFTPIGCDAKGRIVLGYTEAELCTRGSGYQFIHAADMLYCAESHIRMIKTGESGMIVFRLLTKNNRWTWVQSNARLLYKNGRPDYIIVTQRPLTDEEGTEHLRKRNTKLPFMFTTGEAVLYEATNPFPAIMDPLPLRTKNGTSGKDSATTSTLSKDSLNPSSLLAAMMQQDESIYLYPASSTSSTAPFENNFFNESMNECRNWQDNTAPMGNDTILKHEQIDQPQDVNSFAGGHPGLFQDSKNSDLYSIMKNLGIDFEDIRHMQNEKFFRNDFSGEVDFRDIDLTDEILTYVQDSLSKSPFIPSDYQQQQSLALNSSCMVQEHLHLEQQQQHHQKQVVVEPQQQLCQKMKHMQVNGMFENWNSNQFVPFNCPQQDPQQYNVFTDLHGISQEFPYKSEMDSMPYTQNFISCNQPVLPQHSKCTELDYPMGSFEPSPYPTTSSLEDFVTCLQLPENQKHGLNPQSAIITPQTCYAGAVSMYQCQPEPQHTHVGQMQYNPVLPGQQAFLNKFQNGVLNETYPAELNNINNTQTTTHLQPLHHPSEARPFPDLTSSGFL
Sequence of CCAAT/enhancer-binding protein beta (Homo sapiens) (P17676 whole entry, looked up): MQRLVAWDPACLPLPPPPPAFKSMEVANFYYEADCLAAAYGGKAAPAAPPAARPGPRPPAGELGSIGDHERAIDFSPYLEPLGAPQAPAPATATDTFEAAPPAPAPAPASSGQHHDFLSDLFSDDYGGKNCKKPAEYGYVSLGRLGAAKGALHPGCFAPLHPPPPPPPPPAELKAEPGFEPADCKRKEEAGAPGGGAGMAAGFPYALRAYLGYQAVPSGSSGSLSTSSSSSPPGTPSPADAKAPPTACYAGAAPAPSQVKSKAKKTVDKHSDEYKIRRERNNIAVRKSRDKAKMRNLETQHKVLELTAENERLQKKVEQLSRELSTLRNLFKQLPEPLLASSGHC

CC(C)(C)c1ccc(CSc2cnn(C(C)(C)C)c(=O)c2Cl)cc1
active: [1] 8.33 µM | [5] 7.56 µM | [12] 0.188 µM | [13] 0.0129 µM | [15] 50 µM | [17] 0.0997 µM | [19] 0.103 µM | [20] 0.583 µM
inactive: all other assays above

COC(=O)C=C(C)OP(=O)(OC)OC
inactive: all assays above

COC(=O)C(C)Oc1ccc(Oc2ccc(Cl)cc2Cl)cc1 (stereo not given)
inactive: all assays above

CC1=C(C(=O)Nc2ccccc2)SCCO1
inactive: all assays above

C=CCC1=C(C)[C@@H](OC(=O)[C@@H]2[C@@H](C=C(C)C)C2(C)C)CC1=O
active: [1] 102 µM | [4] 67.4 µM | [5] 79.5 µM | [6] 118 µM | [9] 107 µM | [12] 7.32 µM | [20] 2.87 µM
inactive: all other assays above

CO/C=C(/C(=O)OC)c1ccccc1Oc1cc(Oc2ccccc2C#N)ncn1
inactive: [2] | [3] | [4] | [5] | [6] | [7] | [8] | [9] | [10] | [11] | [12] | [13] | [14] | [15] | [16] | [17] | [18] | [19] | [20]
active: [2] 53.2 µM and 42.2 µM | [3] 164 µM | [4] 13.9 µM and 24.7 µM and 31 µM | [7] 36 µM | [9] 50.7 µM and 53 µM and 50.6 µM | [10] 1.68 µM and 3.44 µM | [12] 21 µM | [13] 7.46 µM | [15] 41.8 µM and 26.2 µM and 52.9 µM | [16] 106 µM and 122 µM | [17] 9.92 µM

O=C(O)COc1nc(Cl)c(Cl)cc1Cl
inactive: all assays above

CS/C(C)=N/OC(=O)N(C)SN(C)C(=O)O/N=C(\C)SC
inactive: all assays above

CCOP(=S)(OCC)SCn1c(=O)oc2cc(Cl)ccc21
active: [1] 61.4 µM | [5] 99.8 µM | [12] 9.92 µM | [13] 12.9 µM | [14] 26.4 µM | [15] 80.8 µM | [19] 50 µM | [20] 12.7 µM
inactive: all other assays above

N#Cc1cc(Br)c(O)c(Br)c1
active: [1] 101 µM | [12] 33.5 µM | [13] 18.8 µM | [16] 50 µM | [17] 50 µM | [19] 38.9 µM
inactive: all other assays above

Fc1ccc(Oc2ccnc3cc(Cl)cc(Cl)c23)cc1
active: [1] 76.2 µM | [6] 100 µM | [14] 6.43 µM | [15] 2.72 µM | [20] 2.77 µM
inactive: all other assays above

CCOC(=O)C(Cl)Cc1cc(-n2nc(C)n(C(F)F)c2=O)c(F)cc1Cl (stereo not given)
inactive: all assays above

CNC(=O)ON=CC(C)(C)SC
inactive: all assays above
